Read-out in experiment [1]: CD69, CD69 (gene 969)
Kind of experiment: BSK_SAg_CD69: BioMAP Diversity Plus: SAg Assay for CD69 Biomarker Activity (AID 2283089).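 As to AC50: cell surface CD69 protein quantified by ELISA with fluorescence detection.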 The following applies: primary human HUVEC with PBMC; actives raise or lower the signal. Summed up: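 Endothelial/PBMC co-culture; chemical added; 24 h incubation; CD69 ELISA with fluorescence detection; bidirectional fit vs DMSO.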

Read-out in experiment [2]: Monocyte Chemoattractant Protein-1 (MCP1), CCL2 (gene 6347)
Kind of experiment: BSK_SAg_MCP1: BioMAP Diversity Plus: SAg Assay for Monocyte Chemoattractant Protein-1 (MCP1) Biomarker Activity (AID 2283090). The following applies: primary human HUVEC with PBMC; actives raise or lower the signal. Summed up:
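Values derive from bidirectional fitting of ELISA-measured MCP1 against DMSO controls. Readings were taken 24 h after dosing human vascular endothelial cells co-cultured with peripheral blood mononuclear cells under superantigen stimulation.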

Read-out in experiment [3]: E-selectin (Homo sapiens) (UniProt P16581)
The experiment in a line: BSK_SAg_Eselectin: BioMAP Diversity Plus: SAg Assay for Eselectin Biomarker Activity (AID 2283091). The following applies: primary human HUVEC with PBMC; actives raise or lower the signal. Summed up:
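Primary human endothelial cells and peripheral blood mononuclear cells were co-cultured and exposed to chemical for 24 hours. E-selectin levels were then quantified by ELISA, with bidirectional curve fitting normalised to DMSO controls.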

Read-out in experiment [4]: Monokine induced gamma interferon (MIG), CXCL9 (gene 4283)
Kind of experiment: BSK_SAg_MIG: BioMAP Diversity Plus: SAg Assay for Monokine induced gamma interferon (MIG) Biomarker Activity (AID 2283092). The following applies: primary human HUVEC with PBMC; actives raise or lower the signal. The gist of the method: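 Measures CXCL9 protein by ELISA in a human vascular primary-cell co-culture (umbilical vein endothelium with PBMC) 24 h after chemical addition. Activity is scored up or down from the DMSO control.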

Experiment [5] can be described thus: BSK_SAg_PBMCCytotoxicity: PBMC Cytotoxicity Assessment in the BioMAP Diversity Plus: SAg Assay (AID 2283093).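 Also: PBMC viability measured as Alamar Blue reduction fluorescence at 546/580 nm; fitted both ways against DMSO so a hit may be loss or gain of signal.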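 As to AC50: PBMC superantigen activated with SEB plus TSST-1 one hour after compound addition.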 The following applies: primary human HUVEC with PBMC. The gist of the method: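 Alamar Blue reduction (6 h, 546/580 nm) reports PBMC cytotoxicity after 90 h superantigen activation (SEB, TSST-1; 20 ng/mL final each) with 1 h compound pre-treatment. Gain or loss of signal fitted versus DMSO.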

Experiment [6] in a line: BSK_SAg_Proliferation: Cell Proliferation Assessment in the BioMAP Diversity Plus: SAg Assay (AID 2283095).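 Also: relative cell number as total protein by SRB absorbance in sub-confluent culture.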 Conditions: primary human HUVEC with PBMC. Summed up:
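Absorbance of sulforhodamine B at 560 nm reports total protein in a human vascular endothelial/PBMC co-culture after 96 h chemical exposure. Gain or loss of signal is fitted in both directions against DMSO.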

A short description of experiment [7]: BSK_SAg_SRB: Viability Assessment in the BioMAP Diversity Plus: SAg Assay (AID 2283096).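 Also: cells read one day after compound addition; hits may be either gain or loss of signal compared with DMSO.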 The following applies: primary human HUVEC with PBMC. The gist of the method:
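This overt-cytotoxicity endpoint quantifies protein in human endothelial/PBMC co-cultures at 24 h using SRB absorbance (560 nm) after trichloroacetic acid fixation. Values reflect signal change from the DMSO negative control, fitted bidirectionally.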

Experiment [8] deals with human CYP19A1, CYP19A1 (gene 1588) (UniProt P11511). The experiment in a line: NVS_ADME_hCYP19A1: NovaScreen (NVS) CYP450-related Enzyme Activity (ADME) Assay for human CYP19A1 (AID 2283098; active = hit-call score of the fitted dose curve at least 0.9, where 1 is the maximum;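 as to AC50: potency for inhibitors seen as loss of fluorescent enzyme signal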). Summed up: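 Compounds were first screened at 10 uM in duplicate against purified enzyme, with a fluorogenic substrate and fluorescence intensity detection after 0.5 h. Inhibition appears as reduced signal against acetonitrile control.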
human CYP19A1, CYP19A1 (gene 1588), sequence (P11511 whole entry, looked up): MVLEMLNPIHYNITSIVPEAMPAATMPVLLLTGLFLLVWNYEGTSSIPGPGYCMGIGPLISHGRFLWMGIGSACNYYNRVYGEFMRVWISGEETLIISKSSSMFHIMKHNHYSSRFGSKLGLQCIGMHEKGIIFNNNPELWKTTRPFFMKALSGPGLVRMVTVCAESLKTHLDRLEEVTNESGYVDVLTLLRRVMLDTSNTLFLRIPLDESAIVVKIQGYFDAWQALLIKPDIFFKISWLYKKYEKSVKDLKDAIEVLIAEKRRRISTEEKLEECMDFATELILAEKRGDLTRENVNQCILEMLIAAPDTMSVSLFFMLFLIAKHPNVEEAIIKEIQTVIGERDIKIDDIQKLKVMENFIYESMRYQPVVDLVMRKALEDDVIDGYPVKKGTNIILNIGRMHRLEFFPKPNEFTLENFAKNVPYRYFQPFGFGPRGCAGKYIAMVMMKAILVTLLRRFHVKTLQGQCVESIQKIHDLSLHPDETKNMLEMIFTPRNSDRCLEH

The target of experiment [9] is human CYP2D6, CYP2D6 (gene 1565) (UniProt P10635). The experiment in a line: NVS_ADME_hCYP2D6: NovaScreen (NVS) CYP450-related Enzyme Activity (ADME) Assay for human CYP2D6 (AID 2283107; active = hit-call score of the fitted dose curve at least 0.9, where 1 is the maximum). The gist of the method: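 Compounds were first tested in duplicate at 10 uM against recombinant enzyme produced in insect cells, with substrate turnover measured by fluorescence after 1 hour. Decreased signal, referenced to acetonitrile vehicle, was taken as reduced enzyme activity. Active chemicals went on to concentration-response testing.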
human CYP2D6, CYP2D6 (gene 1565), sequence (P10635 whole entry, looked up): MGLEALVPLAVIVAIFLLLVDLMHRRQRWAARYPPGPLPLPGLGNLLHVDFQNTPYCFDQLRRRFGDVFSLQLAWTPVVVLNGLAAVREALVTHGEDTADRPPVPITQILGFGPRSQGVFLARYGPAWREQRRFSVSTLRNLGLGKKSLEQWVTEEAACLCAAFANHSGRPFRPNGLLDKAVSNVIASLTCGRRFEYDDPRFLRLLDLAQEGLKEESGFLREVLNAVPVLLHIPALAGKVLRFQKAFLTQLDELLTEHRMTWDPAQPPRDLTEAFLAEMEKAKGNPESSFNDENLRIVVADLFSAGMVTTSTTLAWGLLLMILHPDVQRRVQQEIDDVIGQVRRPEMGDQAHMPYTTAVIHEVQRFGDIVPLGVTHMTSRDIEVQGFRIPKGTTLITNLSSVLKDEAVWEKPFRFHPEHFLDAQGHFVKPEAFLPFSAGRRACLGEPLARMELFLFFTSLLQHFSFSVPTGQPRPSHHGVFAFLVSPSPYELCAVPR

Experiment [10] concerns the target Cytochrome P450 2C19 (Homo sapiens) (UniProt P33261). Kind of experiment: NVS_ADME_hCYP2C19: NovaScreen (NVS) CYP450-related Enzyme Activity (ADME) Assay for human CYP2C19 (AID 2283113; active = hit-call score of the fitted dose curve at least 0.9, where 1 is the maximum;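 as to AC50: potency for inhibition seen as loss of fluorescent signal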). Summed up: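 Chemicals first screened in duplicate at 10 uM against recombinant human enzyme produced in insect cells; confirmed actives then run as concentration series. Fluorogenic substrate turnover read by fluorescence after 1 h, normalised to acetonitrile.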

Read-out in experiment [11]: Interleukin-8 (IL8), CXCL8 (gene 3576)
Kind of experiment: BSK_SAg_IL8: BioMAP Diversity Plus: SAg Assay for Interleukin-8 (IL8) Biomarker Activity (AID 2283094). Conditions: primary human HUVEC with PBMC; actives raise or lower the signal. The gist of the method: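 Chemicals were dosed onto a human endothelial–PBMC co-culture, and IL-8 was quantified by ELISA after 24 h. Both increases and decreases were fitted relative to DMSO.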

Experiment [12] has as its target human CYP2C9, CYP2C9 (gene 1559) (UniProt P11712). The experiment in a line: NVS_ADME_hCYP2C9: NovaScreen (NVS) CYP450-related Enzyme Activity (ADME) Assay for human CYP2C9 (AID 2283108; active = hit-call score of the fitted dose curve at least 0.9, where 1 is the maximum). Summed up:
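Cell-free assay of recombinant human CYP2C9 produced in Sf9 cells, with enzyme activity read by fluorescence intensity 0.75 h after compound addition. Loss of signal versus an acetonitrile negative control indicates inhibition. Primary screen used 10 uM in duplicate; actives were retested in concentration series.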

SMILES strings stand for the structures. Records with an inconclusive call do not appear. Activity calls are given as the source filed them. The calls were made as follows, unless noted: active = hit-call score of the fitted dose curve at least 0.9, where 1 is the maximum; inactive = score below 0.9.

E-selectin (Homo sapiens), sequence (P16581 whole entry, looked up): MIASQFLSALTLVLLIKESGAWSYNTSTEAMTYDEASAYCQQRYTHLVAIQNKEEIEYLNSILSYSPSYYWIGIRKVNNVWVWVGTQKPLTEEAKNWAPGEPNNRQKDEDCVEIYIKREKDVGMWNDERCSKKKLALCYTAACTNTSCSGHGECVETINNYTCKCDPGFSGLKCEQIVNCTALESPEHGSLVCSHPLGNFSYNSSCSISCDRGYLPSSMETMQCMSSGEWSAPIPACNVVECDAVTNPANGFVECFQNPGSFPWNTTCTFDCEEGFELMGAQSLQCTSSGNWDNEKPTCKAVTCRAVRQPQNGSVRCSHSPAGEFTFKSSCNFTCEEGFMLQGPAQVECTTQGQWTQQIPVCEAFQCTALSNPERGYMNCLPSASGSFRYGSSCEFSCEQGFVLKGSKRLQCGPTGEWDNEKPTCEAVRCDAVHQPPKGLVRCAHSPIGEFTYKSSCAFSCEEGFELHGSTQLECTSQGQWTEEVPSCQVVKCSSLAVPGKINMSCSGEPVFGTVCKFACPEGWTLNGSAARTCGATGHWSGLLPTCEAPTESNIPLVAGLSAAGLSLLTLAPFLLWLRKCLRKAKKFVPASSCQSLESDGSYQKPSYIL
human CYP2C9, CYP2C9 (gene 1559), sequence (P11712 whole entry, looked up): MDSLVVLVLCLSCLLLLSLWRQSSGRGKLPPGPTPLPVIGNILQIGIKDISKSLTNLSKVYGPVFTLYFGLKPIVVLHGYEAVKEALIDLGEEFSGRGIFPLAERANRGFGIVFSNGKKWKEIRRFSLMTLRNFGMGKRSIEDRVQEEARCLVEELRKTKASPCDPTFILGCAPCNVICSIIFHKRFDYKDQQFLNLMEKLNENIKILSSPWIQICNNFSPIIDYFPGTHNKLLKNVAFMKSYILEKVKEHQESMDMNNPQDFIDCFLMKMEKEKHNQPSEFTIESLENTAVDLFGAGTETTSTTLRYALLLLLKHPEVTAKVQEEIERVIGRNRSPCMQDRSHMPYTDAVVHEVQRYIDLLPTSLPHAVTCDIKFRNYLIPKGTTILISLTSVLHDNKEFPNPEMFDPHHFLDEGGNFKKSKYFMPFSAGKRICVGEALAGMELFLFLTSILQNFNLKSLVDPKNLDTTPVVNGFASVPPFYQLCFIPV

By AC50 is commonly meant the concentration giving half of the maximal activity seen. Take `N#CN=C1SCCN1Cc1ccc(Cl)nc1`: the result in [1], in [2], in experiment [3], in experiment [4], in experiment [5] and in experiment [6] was inactive. The result in [7] and in [9] was inactive. For the same molecule, in experiment [8], the AC50 is 0.933 µM (active).

As to `CCOC(=O)C(C)OC(=O)c1cc(Oc2ccc(C(F)(F)F)cc2Cl)ccc1[N+](=O)[O-]` (stereo unspecified), the concentration at half-maximal activity (AC50) in experiment [1] is 12.8 µM (active); in experiment [3], 10 µM (active); in experiment [6], 30.9 µM (active); in experiment [7], 14 µM (active); in experiment [10], 4.01 µM (active). Also, the result in [2], in experiment [4], in [5], in experiment [8] and in [9] was inactive.

As to `Cc1c(COC(=O)[C@@H]2[C@H](/C=C(\Cl)C(F)(F)F)C2(C)C)cccc1-c1ccccc1`, the AC50 in experiment [1] is 5.92 µM (active); in experiment [3], 10.3 µM (active); in experiment [6] it was 14.1 µM (active); in experiment [7], 9.26 µM (active); in experiment [10] it was 12.9 µM (active). The outcome in experiment [2], in experiment [4], in [5] and in experiment [8] was inactive.

`O=C1C2CC=CCC2C(=O)N1SC(Cl)(Cl)Cl` (stereo unspecified): the result in experiment [1], in experiment [4], in experiment [7] and in [8] was inactive. Besides, the AC50 in experiment [3] was 26.2 µM (active); in [5], 32.6 µM (active); in experiment [11] it was 25.3 µM (active); in experiment [6], 28.7 µM (active); in experiment [12] it was 10 µM (active); in [10] it was 16 µM (active).

Take `O=c1n(Cl)c(=O)n(Cl)c(=O)n1Cl`: the outcome in [1], in experiment [3], in experiment [4], in experiment [5], in [6] and in [7] was inactive. The AC50 in experiment [2] was 11.6 µM (active).

For `C=C(C)CN(CC)c1c([N+](=O)[O-])cc(C(F)(F)F)cc1[N+](=O)[O-]`, the outcome in [1], in [2] and in experiment [4] was inactive. For the same molecule, the half-maximal activity concentration (AC50) is 33.7 µM (active) in experiment [3], 30.8 µM (active) in experiment [5], 28.8 µM (active) in experiment [6] and 15.2 µM (active) in experiment [7].

In the case of `Nc1cnn(-c2ccccc2)c(=O)c1Cl`, the result in [1], in experiment [2], in experiment [3], in experiment [4], in experiment [5] and in [6] was inactive. In addition, the result in experiment [7] was inactive.

Turning to `COC(=O)N(C(=O)N1CO[C@@]2(C(=O)OC)Cc3cc(Cl)ccc3C2=N1)c1ccc(OC(F)(F)F)cc1`, the concentration at half-maximal activity (AC50) is 6.93 µM (active) in experiment [1]; 5.47 µM (active) in experiment [2]; 7.29 µM (active) in [6]; 5.59 µM (active) in [7]; 0.102 µM (active) in experiment [10]. Besides, the result in [3], in experiment [4], in [5] and in [12] was inactive.

Consider `CCC(C)n1c(=O)[nH]c(C)c(Br)c1=O` (stereo unspecified), for which the outcome in experiment [1], in experiment [2], in experiment [3], in [4], in [5] and in [6] was inactive. For the same molecule, the outcome in experiment [7] and in [10] was inactive.

For the origin of these results see PubChem BioAssay (EPA / NIEHS).
